Source: PubChem (University of Kansas High Throughput Screening Laboratory)
A selection: hits, their analogues and other compounds. The true share with any hit is near 3.5%.
mHTT CaM bind = mHTT-calmodulin interaction abrogation | AlphaScreen His-mHTT/GST-CaM binding, luminescence | P42858 | inhibition, % at 15 µM | 190,000 compounds, 3.6% hits;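 note: 0% = both proteins with DMSO and 100% = one protein alone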
Pf apPOL block = Pf-apPOL DNA polymerase inhibition; Recombinant Pf-apPOL, molecular beacon fluorescence, 1.5 h; 210,000 compounds, 0.25% hits; inhibition, % at 10 µM
An asterisk follows results filed as active; . = not tested or not shown; ! = a repeat was not active. Cut-off read from the data, not from the text of the source: active = inhibition above about 50%; inactive = the rest.

SMILES	mHTT CaM bind	Pf apPOL block
Cc1ccc(NC(=O)N2CCOc3ccc(Cl)cc32)cc1	-11	1
CCN1CCn2cc(C(=O)NCc3ccc(C(F)(F)F)cc3)nc2C1	97*	-13
O=C(CN1CCN(CC(=O)NC2CCCCC2)CC1)NC1CCCCC1	-5	4
CC(C)Oc1ccc(C(O)=C2C(=O)C(=O)N(CCN(C)C)C2c2cccs2)cc1F (stereo not drawn)	-6	-3
CC1=NN(C(=O)CCc2ccccc2)C(O)(c2ccc(Br)cc2)C1 (stereo not drawn)	54*	1
CC(C)CN1CCN(C(=O)c2cc3cn(C(C)C)cc3s2)CC1	15	-8
CCC(=O)N(CCC(c1ccc2c(c1)OCO2)c1ccccc1OC)Cc1ccc2c(c1)OCO2 (stereo not drawn)	43	5
COc1ccc(C)cc1NC(=O)c1cc(C)n(CCN(C)C)c1C	51*	3
Cc1ccc(NC(=O)CN2CCc3ccccc3C2C(=O)N2CCCC2)cc1Cl (stereo not drawn)	64*	-4
O=C(c1cc(C(F)(F)F)cc(C(F)(F)F)c1)c1ccccc1C(=O)N1CCOCC1	.	-2
Cc1ccc(C2CC(c3ccccc3F)=NN2C(=O)CN2CCOCC2)c(C)c1 (stereo not drawn)	83*	1
COc1ccc(C=C2Oc3c(ccc4c3CN(Cc3ccccn3)CO4)C2=O)c(OC)c1	100*	-89
Cc1ccc(NC(=O)CN(C)S(=O)(=O)c2ccc3[nH]c4c(c3c2)CCCC4)c(C)c1	47	-2
O=C1CCc2cc(NC(=O)c3ccno3)ccc2N1	-13	-2
Cc1cccc(CNC(=O)C2CCN(c3cncnc3N3CCCC3)CC2)c1	22	8
Cc1nc2ncccn2c1-c1csc(Nc2cccc([N+](=O)[O-])c2)n1	-2	-14
CCCC(=O)Nc1ccc2c(c1)CC(C(=O)NC1CCCCCC1)CO2 (stereo not drawn)	-1	-5
Fc1ccc(CN2CCc3nc(Nc4ccc5c(c4)OCCO5)ncc3C2)c(F)c1	58*	-3
Cc1nc(C)c(-c2csc(NCc3ccco3)n2)s1	12	-6
COc1cc2c(c([N+](=O)[O-])c1)NC(C(C)C)C1CC=CC21 (stereo not drawn)	97*	-6
CCN(CC)CCC(c1ccc(N(C)C)cc1)c1c(OC)cc(OC)c2c1OC(=O)CC2c1ccc(OC)cc1 (stereo not drawn)	98*	-9
CCCCn1c(=N)n(CC(O)COc2ccc(Cl)cc2)c2ccccc21 (stereo not drawn)	42	2
O=C(NC(Nc1ccc(Cl)cc1)(C(F)(F)F)C(F)(F)F)c1ccccc1	.	2
COc1ccc(C2/C=C\CN(C(=O)C3CC3)[C@@H](C)C(=O)N2Cc2ccc(F)cc2)cc1 (stereo partly drawn)	44	-4
Cc1cc(C(c2ccccc2)c2cc(C)c(N)c(C)c2)cc(C)c1N	80*	-4
SMILES	mHTT CaM bind	Pf apPOL block
COc1ccc(S(=O)(=O)N2CCC(c3noc(-c4ccc(F)cc4)n3)CC2)cc1	-5	-3
O=C(NCCCn1ccnc1)c1ccc(Cl)cc1	-4	2
Cc1ccc2[nH]cc(CCN3CC(C(=O)Nc4ccc(C)c(Cl)c4)CC3=O)c2c1 (stereo not drawn)	86*	-1
O=C(CSc1ccc(-c2nc(-c3ccccc3)no2)cn1)NCc1cccs1	-6	-6
O=C(COc1ccc(Cl)cc1Cl)Nc1nnc(Cc2ccc3c(c2)OCO3)o1	92*	-207
CCN(CC)S(=O)(=O)c1ccc2[nH]cc(C(=O)NCc3ccc(F)cc3)c(=O)c2c1	4	-7
COc1ccc(-c2cc(C(=O)N3CCCC3c3cccc(C)c3)on2)cc1 (stereo not drawn)	-6	0
O=c1cc[nH]c2cc(N3CCOCC3)c(F)cc12	-5	80*
CC(=O)C1=C(C)NC(SCC(=O)c2ccc(Cl)cc2)=C(C#N)C1c1sccc1C (stereo not drawn)	-44	4
COc1ccccc1CC(=O)Nc1ccc2c(c1)OCO2	7	-4
CCOc1cc(/C=C2/SC(N3CCOCC3)=NC2=O)ccc1O	6	2
CCOC(=O)NC(=O)C(=CNC(C)C)C(=O)OCC	.	-5
Cn1cccc1CN1CCc2nc(N3CCCCC3)nc(Oc3ccccc3)c2C1	71*	2
Fc1ccc2c(c1)C1OCCC1C(c1ccccc1)N2 (stereo not drawn)	1	.
Cc1ccc(SCC(=O)N2CCN(c3ccccc3F)CC2)cc1	-6	-9
CSc1ccc(Cc2nnc(NC(=O)c3cc(C)oc3C)o2)cc1	48	-4
COc1ccc(C)cc1C(=O)C1CC(C(=O)O)C(C)(C)C1C (stereo not drawn)	4	59*
O=C(Nc1nc2c(s1)CN(S(=O)(=O)c1ccccc1)CC2)c1ccc(Cl)s1	3	-6
CC(C)c1ccc(NC(=O)C(c2ccccc2)N(C)C(=O)c2cnccn2)cc1 (stereo not drawn)	20	-1
CC1CCC2(CC1)SCC(=O)N2c1ccc(Br)cc1 (stereo not drawn)	2	13
CC(=O)c1ccc(S(=O)(=O)N2CCC(c3cc(-c4cccc(C)c4)n[nH]3)CC2)cc1	17	2
O=c1c(=O)n(-c2ccc3c(c2)OCCO3)ccn1Cc1cccc(Cl)c1	-3	4
Cc1cccc(NC(c2ccccc2F)c2ccc3cccnc3c2O)n1 (stereo not drawn)	99*	-13
O=C(Nc1ccc(F)cc1)N1CC2CCCN2c2ccccc21 (stereo not drawn)	14	4
COc1ccc(NC(=O)C2CCN(c3cc(=O)n(C)c(=O)n3C)CC2)c(OC)c1	44	5
SMILES	mHTT CaM bind	Pf apPOL block
COc1ccc(-c2cc(-c3cc(OC)ccc3O)[nH]n2)cc1	72*	-3
O=C(CC(c1ccccc1)c1ccccc1)N1CC(c2nc(-c3ccccc3)no2)C1	-7	-4
COC(=O)C(C)NC(=O)N1CCC2(CC1)Nc1ccccc1-n1cccc12 (stereo not drawn)	55*	3
Cc1nc2c(C(=O)O)cnn2c(C)c1Cc1ccccc1	4	-20
CN(C)C(=O)C1CCCN(c2cnn(Cc3ccccc3)c(=O)c2)C1 (stereo not drawn)	-8	2
O=[N+]([O-])c1cccc(C=Nc2cccc(O)c2)c1O	74*	-3
O=C(Cn1cc([N+](=O)[O-])cn1)N1CCOCC1	-3	.
COc1ccccc1CNC(=O)CC1CCN(C(=O)c2ccc(C)cc2)CC1	7	-1
O=C(NC1CCCCC1)C1CC(=O)N(CCc2c[nH]c3ccc(Cl)cc23)C1 (stereo not drawn)	8	1
Cc1cc2[nH]c3c(c2cc1C)CC(NC(=O)C1CCCC1)CC3 (stereo not drawn)	45	39
COc1cc(C(CCN2CCOCC2)c2c(OC)cc(OC)c3c(C)cc(=O)oc23)cc(OC)c1OC (stereo not drawn)	28	-12
COc1cc(C=Nc2ccc(Nc3ccccc3)cc2)ccc1O	92*	-4
CSc1nnc2c(n1)OC(c1ccc(Br)o1)N(C(C)=O)c1ccccc1-2 (stereo not drawn)	8	5
N#CC1=C(N)n2c(s/c(=C\c3ccco3)c2=O)=C(C#N)C1c1ccco1 (stereo not drawn)	46	-4
CC(=O)NC(c1ccc(C)cc1)c1cc(Cl)c2cccnc2c1O (stereo not drawn)	100*!	2
Cc1cc2c(cc1C)NC(CC(=O)Nc1cccc(C(=O)O)c1)C(=O)N2 (stereo not drawn)	6	10
Cc1cc(O)c(C(C)C)cc1NC(=O)c1ccc(Cl)cc1	4	-11
Oc1cccc2ccc(/C=C/c3cc4c(cc3Cl)OCO4)nc12	56*	-7
Cc1nc(-c2ccc(C(=O)N(C)c3ccccc3)cc2)no1	2	-4
Cc1ccc(NC(=O)Nc2ccc(Cl)cc2)cc1	-2	-15
